The record followed here is PubChem BioAssay AID1851 (National Center for Advancing Translational Sciences (NCATS), 2009).

The structures appear in SMILES notation. Several values for one entry are separate records, joined by “and”; a condition that tells them apart may be missing. Equal entries are not always repeated. About 5,700 (36%) of roughly 16,000 compounds were called active. About 24% were inconclusive and are not listed. The list shows a part of the results. Values without a mark were called inactive. The call rests on the fitted dose curve; in most records, active means well fitted curve in the direction sought with a large enough effect; inconclusive means small, poorly fitted or top-dose-only effect, or effect the other way; inactive means no such curve, though single readings can be large or run the other way.
On the % scale 0 is the no-effect control and ±100 the full control effect.

The target of this experiment is Cytochrome P450 1A2 (Homo sapiens) (UniProt P05177). In words: Cytochrome panel assay with activity outcomes. The settings on record: recombinant CYP, pro-luciferin dealkylation, luminescence, p450-cyp1a2; series mostly up to 57.1 µM; activity, negative = inhibition: at the top concentration.
Chain of Cytochrome P450 1A2 (Homo sapiens) (P05177 whole entry, looked up): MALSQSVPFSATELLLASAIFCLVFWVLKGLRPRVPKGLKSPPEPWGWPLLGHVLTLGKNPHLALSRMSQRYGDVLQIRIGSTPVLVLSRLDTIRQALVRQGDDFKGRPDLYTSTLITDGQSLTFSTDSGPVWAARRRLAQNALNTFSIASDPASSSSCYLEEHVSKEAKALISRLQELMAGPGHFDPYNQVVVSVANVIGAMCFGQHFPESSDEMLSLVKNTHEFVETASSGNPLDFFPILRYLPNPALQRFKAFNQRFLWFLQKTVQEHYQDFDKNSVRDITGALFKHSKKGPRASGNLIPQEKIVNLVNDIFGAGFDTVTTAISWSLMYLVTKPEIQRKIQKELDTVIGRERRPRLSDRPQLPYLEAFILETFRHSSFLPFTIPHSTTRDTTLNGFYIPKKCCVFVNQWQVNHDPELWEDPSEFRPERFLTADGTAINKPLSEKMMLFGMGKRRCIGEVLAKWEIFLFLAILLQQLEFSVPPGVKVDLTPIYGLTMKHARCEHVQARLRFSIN
Turning to `CCCC12CN3CC(CCC)(CN(C1)C3C(O)C(O)C(O)CO)C2=O` (centres undefined), the “activity, negative = inhibition” value was 1.15%. Still for that read-out and setting: to `C/C(CCC(=O)OC[C@@H]1O[C@H](C#Cc2ccccc2)C=C[C@@H]1Oc1ccc(C)cc1)=N/O[C@@H](C)c1cn([C@H](CO)Cc2ccccc2)nn1` belongs -3.36% [at 11.4 µM] and -0.528% [at 11.4 µM].

`O=C(O)c1ccc(C(=O)c2ccccc2)c(C(=O)O)c1`: the “activity, negative = inhibition” value is 3.14% [at 2.29 µM]. Take `Cc1ccc(S(=O)(=O)N[C@H](CN)C(=O)O)cc1`: the activity, negative = inhibition is -18.5% [at 2.29 µM]. On to `O=c1cnc2cnc(OCc3ccccc3)nc2n1Cc1ccc(F)cc1`, for which the AC50 is 12.6 µM (active). For the compound `CC(C)=C1C(=O)C(c2ccccc2)=C2CN3C(=O)N(CCc4ccccc4)C(=O)[C@]3(Cc3ccccc3)[C@H]21`, the “activity, negative = inhibition” value was -14.9%. As to `O=c1c(-c2cccc(Cl)c2)nc2cncnc2n1-c1ccccc1`, the AC50 is 2 µM (active). For `c1nc(NCCN2CCOCC2)c2cc(-c3ccoc3)ccc2n1`, the half-maximal activity concentration (AC50) was 12.6 µM (active).

On to `CCCc1nnc(NC(=O)CCC(=O)N2CCN(c3ccccn3)CC2)s1`, for which the “activity, negative = inhibition” value is -4.79%. `CC(C)=CCC/C(C)=C/CO/N=C1/C[C@@H](O)[C@@H](O)[C@@H]2[C@@H]3C(=O)N(C[C@@H]4CCCO4)C(=O)[C@H]3CC[C@H]12`: the “activity, negative = inhibition” value is -0.0642% [at 11.4 µM]. For the compound `CSc1nc(C)c2c(n1)N(c1ccc(C(F)(F)F)cc1)CC2`, the half-maximal activity concentration (AC50) was 0.316 µM (active). On to `O=C(CN1CCN(CC(=O)Nc2ccccc2Cl)CC1)Nc1ccc2c(c1)OCCO2`, for which the “activity, negative = inhibition” value is -49.9%. Same read-out and setting: to `O=S(=O)(c1ccccc1)N1CCC2(CC1)CN(Cc1nccs1)C2` belongs 6.2%; to `COc1ccc2[nH]c3cc4c(=O)c5cc(OC)ccc5[nH]c4cc3c(=O)c2c1`, -6.02% [at 2.29 µM]. For the compound `O=S1(=O)[C@H]([C@H]2CC3c4ccccc4C2c2ccccc23)[C@@H](N2CCCCC2)[C@@H]1c1ccccc1`, the activity, negative = inhibition was 1.63% [at 2.29 µM].

Consider `COc1cccc(Nc2nc(-c3ccc(O)cc3)cs2)c1`, for which the concentration at half-maximal activity (AC50) was 1 µM (active). As for `CCNc1ncc2nc(-c3ccc(F)cc3)c(=O)n(C[C@H]3CCCO3)c2n1`, the AC50 is 1.26 µM (active).

`CC(C)(C)c1ccc(S(=O)(=O)/C=C\C#N)cc1`: the AC50 is 1.58 µM (active).

`CC(C)Oc1ccc2c(=O)c3cc(C(=O)O)ccc3oc2c1`: the “activity, negative = inhibition” value is -20.5%.

In the case of `COc1cccc(OC)c1OCCCN1CCOCC1`, the “activity, negative = inhibition” value is -21.7%.

Take `Cc1cc(Cl)ccc1Oc1ncnc2oc(-c3ccccc3)cc12`: the AC50 was 3.16 µM (active). For `Cc1ccc(C(=O)NCC2CCCO2)cc1N1CCCC1=O` (centres undefined), the “activity, negative = inhibition” value was -17.5%. On to `O=C(c1ccncc1)N1CCC2(CCN(Cc3ccncc3)CC2)CC1`, for which the “activity, negative = inhibition” value is -7.78%. As to `O=C(C/C=N/OCc1ccc(Cl)cc1Cl)c1ccc(Cl)cc1`, the AC50 is 2.82 µM (active). In the case of `COc1ccc(-c2csc(N3C(=N)SCC3=O)n2)cc1`, the AC50 (as a rule, the concentration giving half of the maximal activity seen) was 0.631 µM (active). Take `Cc1cc(NC(=O)CCC(=O)N(CC2CCCO2)C(C(=O)NC2CCCC2)c2cccnc2)no1` (centres undefined): the “activity, negative = inhibition” value is 3.67%. On the same count and under the same terms, with `CN1C(=O)NC(c2ccc(O)cc2)C(C(=O)c2cccs2)C1(O)C(F)(F)F` (centres undefined) the figure was -30.6%; with `Cc1ccc(S(=O)(=O)N2CCN(S(C)(=O)=O)C2)cc1`, 14.9%; with `Oc1cc2c(cc1O)[C@H](c1ccccc1)CNCC2`, -4.19%. On to `Cc1ccc(N2C(=O)CC(c3ccsc3)C3=C2CC(C)(C)CC3=O)cc1` (centres undefined), for which the “activity, negative = inhibition” value is -0.626%. Consider `O=[N+]([O-])c1ccc(C=Nc2ccc(Cl)cc2Cl)s1`, for which the AC50 was 2 µM (active). Turning to `Cc1cccc(OCCn2c(S(=O)(=O)O)nc3ccccc32)c1`, the “activity, negative = inhibition” value is -12.6%. With `N#Cc1cccc(-c2cc(NCc3cccnc3)ncn2)c1`, the AC50 is 0.0398 µM (active). Consider `Cc1ccc(S(=O)(=O)Nc2ccc(=O)n(Cc3ccc(Cl)c(Cl)c3)c2)cc1`, for which the AC50 is 25.1 µM (active). Turning to `O=C(CN1CCc2ccccc21)NC(=O)NCc1ccco1`, the AC50 is 6.31 µM (active). Regarding `Cc1ccc2c(C)nc(Nc3nc(CSc4nc5ccccc5[nH]4)cc(=O)[nH]3)nc2c1`, the AC50 was 11.2 µM (active).

With `CCCCCCCCCCn1c2c(c(=N)c3c1CCC3)CCC2`, the AC50 was 14.1 µM (active). On to `O=c1cc(O)cc(/C=C\c2ccc(O)c(O)c2)o1`, for which the “activity, negative = inhibition” value was -7.95%. The same measure, in the same setting: to `CC(=O)C=NCC(=O)O` belongs 0.0576% [at 11.4 µM]; to `COc1ccc(C[N+](C)(C)N)cc1OC`, -11.5% [at 11.4 µM]. As to `COc1ccccc1NC(=S)NC(=O)c1ccc(-c2ccc(Cl)cc2)o1`, the AC50 is 2.82 µM (active). On to `OC[C@@H]1O[C@@H](n2cnc3c(SCc4ccccc4)ncnc32)[C@@H](O)[C@H]1O`, for which the activity, negative = inhibition is -17.2% [at 2.29 µM].

`Nc1nc(N)c2[nH]c(CNc3ccc(C(=O)O)cc3)nc2n1`: the activity, negative = inhibition is -9.57% [at 11.4 µM].

`COc1ccc(C2C(C#N)=C(N)Oc3n[nH]c(C)c32)cc1CN1CCN(c2ccc(F)cc2)CC1` (centres undefined): the “activity, negative = inhibition” value was -23.9%.

As for `Nc1nc(SCc2ccc([N+](=O)[O-])cc2)c2ncn([C@@H]3O[C@@H](CO)[C@@H](O)[C@H]3O)c2n1`, the “activity, negative = inhibition” value was -8.58%. `COc1ccccc1CNc1ncnc2ccc(-c3ccc4c(c3)OCO4)cc12`: the AC50 was 0.794 µM (active). In the case of `Clc1cccc(C=NC=Nc2cccc(Cl)c2)c1`, the concentration at half-maximal activity (AC50) was 0.631 µM (active). In the case of `N#Cc1c(N2CCN(C(=O)c3ccccc3Cl)CC2)nc(-c2ccccc2)c2c1CCCC2`, the “activity, negative = inhibition” value was -15.6%. For the compound `CC1(C)NC(=O)N(c2ccc([N+](=O)[O-])c(C(F)(F)F)c2)C1=O`, the half-maximal activity concentration (AC50) was 3.16 µM (active) and 2.51 µM (active). On to `Cc1cccc(OCCSCc2nc3ccccc3[nH]2)c1`, for which the AC50 was 2.24 µM (active).

For the compound `CC1CCN(C(=O)CSc2nc3cccnc3n2C)CC1`, the AC50 is 20 µM (active).

Turning to `O=c1[nH]c2ccccc2c2ccccc12`, the AC50 is 0.251 µM (active). Turning to `O=C(Nc1cccn(Cc2ccc(F)cc2)c1=O)NC1CCCCC1`, the half-maximal activity concentration (AC50) was 22.4 µM (active). As to `CCOC(=O)CSc1n[nH]c(NC(=O)c2cccc(C(F)(F)F)c2)n1`, the AC50 was 3.16 µM (active). Turning to `O=C(c1ccco1)N1CCN(c2cc(=O)n(C3CCCCC3)c(=O)[nH]2)CC1`, the “activity, negative = inhibition” value was 1.95%. As to `CCOC(=O)CCN1C(=O)[C@H]2[C@H]3[C@H](O)[C@H](O)C/C(=N/OCC(C)C)[C@H]3CC[C@@H]2C1=O`, the activity, negative = inhibition was -11.8% [at 11.4 µM].

Take `C=CCC(C)(NCc1ccccc1)c1ccco1` (centres undefined): the “activity, negative = inhibition” value was -27.6%. On to `NC(=O)C1CCN(C(=O)CN2C(=O)c3ccccc3S2(=O)=O)CC1`, for which the “activity, negative = inhibition” value was 1.85%. As to `Cc1ccc(C)c(NC(=O)C2(C)CC3c4ccccc4C2c2ccccc23)c1` (centres undefined), the “activity, negative = inhibition” value was -20.1%. `CCOC(=O)Nc1ccc(S(=O)(=O)NCc2ccccc2)cc1`: the AC50 result is “inactive”. In the case of `NS(=O)(=O)c1cc2c(cc1Cl)N[C@@H](C(Cl)Cl)NS2(=O)=O`, the activity, negative = inhibition is 1.35% [at 25.6 µM]. On to `CC12CCC(C(=O)Nc3ccccc3Br)(C/C1=N\O)C2(C)C` (centres undefined), for which the “activity, negative = inhibition” value was -3.81%. On the same count and under the same terms, with `O=C(O)CC1(C(=O)O)CCCCC1` the figure was 5.1% [at 2.29 µM]; with `CO[C@@H]1COC(=O)C/C=C\[C@@H](C)COC(=O)[C@H](COCc2ccccc2)NC(=O)C/C=C\[C@H]1C`, -7.1% [at 11.4 µM]. Consider `CCC(=O)Nc1ccc2c(c1)C(=O)c1ccccc1C2=O`, for which the half-maximal activity concentration (AC50) was 0.316 µM (active). In the case of `CSc1nc(-c2ccc(C)cc2)nc(C(Cl)Cl)n1`, the AC50 was 1.41 µM (active). For `Nc1nc(N)[n+]([O-])c(N)c1NCO`, the activity, negative = inhibition is -6.17% [at 11.4 µM].

Turning to `Cn1c(=O)c(-c2ccccc2)nc2cnc(N3CCOCC3)nc21`, the AC50 is 2 µM (active).

With `O=c1c(-c2cccs2)nc2cnc(N3CCNCC3)nc2n1C1CC1`, the AC50 is 2 µM (active). On to `Cc1nc2ccccc2nc1SCC(=O)N1CCC(C)CC1`, for which the AC50 is 3.55 µM (active).

Consider `COc1ccccc1-c1nccc(NCc2cnc(C)cn2)n1`, for which the AC50 is 12.6 µM (active). The same measure, in the same setting: to `O=C1C=C(NCCc2cc(Br)c(O)c(Br)c2)C(=O)c2ncccc21` belongs 3.16 µM (active). With `CSc1nsc(SC)c1NC(=O)Nc1ccccn1`, the half-maximal activity concentration (AC50) is 2.51 µM (active).

Take `Cc1ccc(SCCNC(=O)c2ccccc2)cc1`: the concentration at half-maximal activity (AC50) is 10 µM (active). On the same count and under the same terms, with `Cc1cccc(NC(=O)CSc2nc3nc(C)cc(C)c3c(=O)[nH]2)c1` the figure was 2 µM (active). Take `CC1Cc2ccccc2N1C(=O)CN1C(=O)COc2ccccc21` (centres undefined): the “activity, negative = inhibition” value was -14.8%.

As for `CN1CCN(CC(O)c2ccccc2)CC1` (centres undefined), the “activity, negative = inhibition” value was 1.6%. On to `COc1ccc(C(=O)Oc2cc(/C=N/NS(=O)(=O)c3ccc(C)cc3)ccc2OC)cc1`, for which the “activity, negative = inhibition” value was -22.7%. For the compound `CN(C)CC(CN(C)C)c1ccccn1`, the activity, negative = inhibition was -16.5% [at 11.4 µM]. Take `Nc1ccc(C(=O)C[C@H](N)C(=O)O)cc1O`: the activity, negative = inhibition was -4.16% [at 11.4 µM].

With `CCCNC(=O)OC[C@@H]1O[C@H](c2ccccc2)C=C[C@@H]1Oc1ccc(OC)cc1`, the “activity, negative = inhibition” value is -7.29% [at 11.4 µM].

Consider `Cc1nnc(N(C)C(=O)c2ccccn2)s1`, for which the “activity, negative = inhibition” value was -21.3%. Take `COCCn1c(=O)cnc2cnc(Oc3ccc(OC)cc3)nc21`: the AC50 is 5.01 µM (active). Consider `Cc1[nH]c(N)nc(=S)c1CCC(=O)O`, for which the activity, negative = inhibition is -11.2% [at 11.4 µM]. Turning to `COc1ccc(CNC(=O)c2csc(Cc3ccc(Cl)cc3)n2)cc1`, the concentration at half-maximal activity (AC50) was 0.891 µM (active). Consider `O=C(CSc1nnc(-c2ccccn2)n1Cc1ccco1)Nc1ccc2c(c1)OCO2`, for which the AC50 result is “inactive”.

For the compound `CCN(CC)CCNC(=O)c1ccc(Cl)c(S(=O)(=O)Nc2ccccc2OC)c1`, the “activity, negative = inhibition” value was -18.8%. Consider `CC1(C)CC(=O)c2cnc(N)nc2C1`, for which the “activity, negative = inhibition” value is 3.27%. Consider `CCc1cc2c(nc1CC)CCN(CC/C(C)=N/OC[C@@H](C)[C@H](OCc1ccccc1)C(C)C)C2`, for which the activity, negative = inhibition is -7.21% [at 11.4 µM].
